PubChem BioAssay (NCI)
This is part of a sample that, as a whole, favours compounds with a hit. Of some 79,000 tested, about 15% had one in any assay. Calls of active or inactive are those of the source. Rule as the data show it: active = growth inhibition above about 70%; inactive = the rest.

Tests used:
[1] = NCI Yeast Anticancer Drug Screen. Data for the rad50 strain (AID 155);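 also: 0% = growth of vehicle-only cultures of the same strain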; conditions: S. cerevisiae rad50 strain growth inhibition, stronger effect = higher value
How it was run: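 Genetically altered yeast (DNA repair pathway); compound treatment; growth inhibition vs vehicle ctrl.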

[2] = NCI Yeast Anticancer Drug Screen. Data for the mec2-1 strain (AID 157); conditions: S. cerevisiae mec2-1 strain, stronger effect = higher value
How it was run: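 Each compound was tested on mec2-1 yeast, a strain altered in DNA damage repair or cell cycle control. Growth inhibition is reported relative to vehicle.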

[3] = NCI Yeast Anticancer Drug Screen. Data for the sgs1 mgt1 strain (AID 161);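 also: 0% = growth of cultures given vehicle only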; conditions: S. cerevisiae sgs1 mgt1 strain, stronger effect = higher value
How it was run: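 Genetically altered yeast, compound exposure, growth inhibition relative to vehicle.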

[4] = NCI Yeast Anticancer Drug Screen. Data for the cln2 rad14 strain (AID 165);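 also: 0% = growth equal to vehicle treated cultures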; conditions: S. cerevisiae cln2 rad14 strain, stronger effect = higher value
How it was run: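 Test compounds were added to cln2 rad14 yeast cultures; inhibition of growth was then determined by comparison with vehicle treatment.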

[5] = NCI Yeast Anticancer Drug Screen. Data for the bub3 strain (AID 167); conditions: S. cerevisiae bub3 mutant strain, stronger effect = higher value
How it was run: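 Yeast carrying a defined mutation is treated with each compound, and growth is compared with that of vehicle-exposed cells to give inhibition.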

[6] = NCI Yeast Anticancer Drug Screen. Data for the mlh1 rad18 strain (AID 175); conditions: S. cerevisiae mlh1 rad18 strain growth inhibition, stronger effect = higher value
How it was run: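 Inhibition values reflect reduced growth of mutant yeast versus vehicle-treated controls following compound exposure; the mutations affect DNA damage repair.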

[7] = at 5.0 µM (retest, dose inferred, filed as 0.5)
[8] = at 50.0 µM (retest, dose inferred, filed as 5.0)

Measured: growth inhibition

O=C1C=CC(=O)N1CCc1ccccc1
inactive: [1]; [7] -33% | [2]; [7] -31% | [3]; [7] -34% | [4]; [7] -10% | [5]; [7] -45% | [6]; [7] -90%
active: [1]; [8] 97% | [1]; at 50.0 µM 99.5% | [2]; [8] 98% | [2]; at 50.0 µM 99.5% | [3]; [8] 98% | [3]; at 50.0 µM 99.3% | [4]; [8] 98% | [4]; at 50.0 µM 99.3% | [5]; [8] 98% | [5]; at 50.0 µM 99.3% | [6]; [8] 97% | [6]; at 50.0 µM 99.2%

Cc1cccc(/C=N/Nc2cc(C)nc3ccccc23)n1
inactive: [1]; [7] 1% | [1]; [8] 2% | [2]; [7] -3% | [2]; [8] -3% | [2]; at 50.0 µM 37.8% | [3]; [7] -2% | [3]; [8] 35% | [3]; at 50.0 µM 53.6% | [4]; [7] 5% | [4]; [8] 40% | [4]; at 50.0 µM 53.8% | [5]; [7] 2% | [5]; [8] 7% | [5]; at 50.0 µM 19.7% | [6]; [7] -1% | [6]; [8] 34% | [6]; at 50.0 µM 46.4%
active: [1]; at 50.0 µM 92.7%

CC1CCN(CCCOC(=O)c2ccccc2)CC1
active: [4]; at 50.0 µM 77% | [6]; [8] 74%
inactive: [1]; [7] 25% | [1]; [8] 40% | [1]; at 50.0 µM 58.9% | [2]; [7] 13% | [2]; [8] 56% | [2]; at 50.0 µM 30.5% | [3]; [7] 35% | [3]; [8] 66% | [3]; at 50.0 µM 62.1% | [4]; [7] 25% | [4]; [8] 54% | [5]; [7] 31% | [5]; [8] 64% | [5]; at 50.0 µM 63.2% | [6]; [7] 52% | [6]; at 50.0 µM 55%

CCOc1c(N=Nc2ccc(Cl)cc2)c(-c2ccccc2)nn1C(=S)S
active: [1]; [8] 91% | [1]; at 50.0 µM 95.3% | [2]; [8] 89% | [2]; at 50.0 µM 95.6% | [3]; [8] 92% | [3]; at 50.0 µM 92% | [4]; [8] 92% | [4]; at 50.0 µM 91.5% | [5]; [8] 94% | [5]; at 50.0 µM 92.8% | [6]; [8] 91% | [6]; at 50.0 µM 94.4%
inactive: [1]; [7] 4% | [2]; [7] 2% | [3]; [7] 8% | [4]; [7] 5% | [5]; [7] 0% | [6]; [7] 2%

O=C(/C=N/O)c1c(-c2ccccc2)[nH]c(-c2ccccc2)c1-c1ccccc1
inactive: [1]; [7] 4% | [2]; [7] 5% | [3]; [7] 7% | [4]; [7] 1% | [4]; [8] 33% | [5]; [7] 11% | [5]; [8] 13% | [6]; [7] 31%
active: [1]; [8] 75% | [1]; at 50.0 µM 94.2% | [2]; [8] 77% | [2]; at 50.0 µM 77.8% | [3]; [8] 90% | [3]; at 50.0 µM 96.3% | [4]; at 50.0 µM 91% | [5]; at 50.0 µM 85.7% | [6]; [8] 93% | [6]; at 50.0 µM 96%

CCCCCCCCCCCCCCCC1C(N)C(=O)N(C)N1C (configuration not stated)
inactive: [1]; [7] -33% | [2]; [7] -25% | [3]; [7] -19% | [4]; [7] -30% | [5]; [7] -51% | [6]; [7] -43%
active: [1]; [8] 96% | [1]; at 50.0 µM 89.7% | [2]; [8] 97% | [2]; at 50.0 µM 91.2% | [3]; [8] 95% | [3]; at 50.0 µM 91.7% | [4]; [8] 94% | [4]; at 50.0 µM 88% | [5]; [8] 95% | [5]; at 50.0 µM 89.5% | [6]; [8] 95% | [6]; at 50.0 µM 90.4%

S=C(N/N=C/c1ccccn1)N1CC2CCC(CC2)C1
active: [1]; [7] 99% | [1]; [8] 100% | [1]; at 50.0 µM 90.2% | [2]; [7] 99% | [2]; [8] 100% | [2]; at 50.0 µM 93.5% | [3]; [7] 98% | [3]; [8] 99% | [3]; at 50.0 µM 92% | [4]; [7] 97% | [4]; [8] 100% | [4]; at 50.0 µM 93.2% | [5]; [7] 99% | [5]; [8] 99% | [5]; at 50.0 µM 92.7% | [6]; [7] 99% | [6]; [8] 99% | [6]; at 50.0 µM 89.7%

Cc1nc(Cl)c(C#N)c(C)c1[N+](=O)[O-]
inactive: [1]; [7] -103% | [2]; [7] -31% | [3]; [7] -46% | [4]; [7] -37% | [5]; [7] -63% | [6]; [7] -115%
active: [1]; [8] 91% | [1]; at 50.0 µM 79.9% | [2]; [8] 81% | [2]; at 50.0 µM 81.9% | [3]; [8] 84% | [3]; at 50.0 µM 70.3% | [4]; [8] 75% | [4]; at 50.0 µM 87% | [5]; [8] 83% | [5]; at 50.0 µM 75.3% | [6]; [8] 91% | [6]; at 50.0 µM 84.8%

CC(C)OP(=O)(OC(C)C)/C(=N/Nc1ccc([N+](=O)[O-])cc1)NNC(=O)c1ccccc1
inactive: [1]; [7] -24% | [1]; [8] 61% | [2]; [7] -12% | [3]; [7] -11% | [3]; [8] 53% | [4]; [7] -21% | [4]; [8] 67% | [5]; [7] -15% | [6]; [7] 3%
active: [1]; at 50.0 µM 95.2% | [2]; [8] 74% | [2]; at 50.0 µM 95.7% | [3]; at 50.0 µM 93.5% | [4]; at 50.0 µM 87.2% | [5]; [8] 74% | [5]; at 50.0 µM 94.9% | [6]; [8] 92% | [6]; at 50.0 µM 94.6%
